For 45 sequences, binding signal results are on record in article PMC7819943, “Rice protein-binding microarrays: a tool to detect cis-acting elements near promoter regions in rice”.

Over roughly 68,000 sequences, “fluorescence intensity (a.u.)” has its median near 9,100; the highest 2% begin near 16,000. The list comes from a sample in which the highest values are over-represented; it also holds similar and randomly drawn sequences.

The target of the assay is OsWRKY34 (Oryza sativa, UniProt Q0JBA9 1-250). In words: protein-binding microarray (RPBM); PBS, 2% BSA, 51.3 ng/ul salmon testes DNA, 50 uM zinc acetate, 200 nM TF, 25 C, 1 h; high values mean tight binding. The note with it: protein: recombinant; tags: N-terminal polyhistidine and DsRed monomer fusion (pET32a); label: CyDye5-dUTP incorporated in the synthesized complementary strand; 3' TTTTT single-stranded linker to array surface; dsDNA, one strand shown. Put shortly: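 An Axon 4000B scanner gave the binding signal as per-feature fluorescence intensity in arbitrary units. This followed washing of a custom Agilent array that had been incubated for 1 h at 25 °C with 200 nM protein in PBS, 2% BSA, salmon testes DNA and 50 µM zinc acetate. The proteins were transcription factors fused at the N-terminus to polyhistidine and DsRed, expressed in E. coli BL21-CodonPlus and purified on Ni–NTA.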
Sequence of OsWRKY34 (Q0JBA9 entry or part of it): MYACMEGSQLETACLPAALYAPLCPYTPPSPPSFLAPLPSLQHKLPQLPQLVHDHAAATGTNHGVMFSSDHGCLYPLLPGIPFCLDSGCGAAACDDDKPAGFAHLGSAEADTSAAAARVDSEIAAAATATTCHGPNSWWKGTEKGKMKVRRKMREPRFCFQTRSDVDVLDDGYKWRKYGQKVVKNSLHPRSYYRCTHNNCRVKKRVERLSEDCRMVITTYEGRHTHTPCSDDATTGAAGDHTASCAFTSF
For the sequence “GTCTCAAAAACTCATTCTCCACACGTAATGGATACTTTTGCGGAGTCACCTAGTGCAG”, the binding signal was 8800 fluorescence intensity (a.u.).

On to “TATAACACCAATGACTCTATCTTCATCCGCATGCGTGCCGCGGAGTCACCTAGTGCAG”, for which the binding signal was 9390 fluorescence intensity (a.u.).

Take “CCATGTATCACACTCCGTTCATATATTCCTGGGCTGTATTCGGAGTCACCTAGTGCAG”: the binding signal is 8450 fluorescence intensity (a.u.).

“CATCGCCACCACCGCAGCCGCCTCTCAATTAGGAACACGTCGGAGTCACCTAGTGCAG”: the binding signal was 10300 fluorescence intensity (a.u.).

“TCTCTCTTTTTTTAAGCACCTTTTCTGCCTTTTTTCTTTTCGGAGTCACCTAGTGCAG”: the binding signal was 12200 fluorescence intensity (a.u.).

On to “TTATCAATATCTCTCTCTCGGCGCGTATAGCCGTCGCGCGCGGAGTCACCTAGTGCAG”, for which the binding signal was 8690 fluorescence intensity (a.u.).

For the sequence “CTATCGCCACCTTTTGCCTTGATTTCTCCTTATTGCTAAACGGAGTCACCTAGTGCAG”, the binding signal was 14600 fluorescence intensity (a.u.).

“AGCACATAGCTAGTTAGCCACATATTATTTGATCACTAAACGGAGTCACCTAGTGCAG”: the binding signal is 8980 fluorescence intensity (a.u.).

For “TAGCACTAAAACGAGAGGCCTTTTGATTTAGATTTTGCCACGGAGTCACCTAGTGCAG”, the binding signal was 21900 fluorescence intensity (a.u.).

On to “GTCCGCATCGAGCCGCAGATCTTTCTCACCGCCACCGATGCGGAGTCACCTAGTGCAG”, for which the binding signal was 8140 fluorescence intensity (a.u.).

In the case of “CCCTATCGAACGACCACCGAAACCATCATCATTCATCACCCGGAGTCACCTAGTGCAG”, the binding signal was 9470 fluorescence intensity (a.u.).

In the case of “TTTAGCTTAACTTATTACGATTATGGCTGTGTTTAGTTTCCGGAGTCACCTAGTGCAG”, the binding signal was 9160 fluorescence intensity (a.u.).

Take “AAACTAATTTTCTGTGACACTTCCAAGTGCATACCGGAGTCGGAGTCACCTAGTGCAG”: the binding signal was 8660 fluorescence intensity (a.u.).

As to “ATTTTTTATGGGTGTTTGGTTAGTGGGTGGGAGTGGGATACGGAGTCACCTAGTGCAG”, the binding signal is 12000 fluorescence intensity (a.u.).

Turning to “CTATCGATATAATCTCTAAGTGAGTTTTTTGTATTTTTTTCGGAGTCACCTAGTGCAG”, the binding signal is 8020 fluorescence intensity (a.u.).

Consider “GCCTGGTTTTATAAGTTGTGGGATGGGTTATATCTAGTATCGGAGTCACCTAGTGCAG”, for which the binding signal is 28800 fluorescence intensity (a.u.).

Consider “GGATGGGTTATATCTAGTATTGTGGTTGGGACTGCCTATACGGAGTCACCTAGTGCAG”, for which the binding signal is 11100 fluorescence intensity (a.u.).

On to “TTGTTTGACTCTTTTTTAATTAAATTTCTATAAGTTTAATCGGAGTCACCTAGTGCAG”, for which the binding signal was 8280 fluorescence intensity (a.u.).

On to “GCTGGGTTTGTGGGTTTTCTCATAAGTTTAATCTCTATATCGGAGTCACCTAGTGCAG”, for which the binding signal is 17400 fluorescence intensity (a.u.).

With “GCATATGGGGATTCTGGGATTTTGGTTTACAGTCTACATTCGGAGTCACCTAGTGCAG”, the binding signal is 8100 fluorescence intensity (a.u.).

Take “AAAGTGATGTGGTGGTGGAGTTGTGGGTATATGATTTTATCGGAGTCACCTAGTGCAG”: the binding signal is 8790 fluorescence intensity (a.u.).

Take “GGCCTCATTCTGGGATCGTTTTATGGTGGGGTTATCGTTACGGAGTCACCTAGTGCAG”: the binding signal was 20600 fluorescence intensity (a.u.).

On to “CCGCACAATCCGCGCCGCCATCAGTTCGCTCTCGCCACCACGGAGTCACCTAGTGCAG”, for which the binding signal was 9020 fluorescence intensity (a.u.).

Turning to “GCGCCCACGAACCTTGTCTTCAAGCAATCCCACACTTCCTCGGAGTCACCTAGTGCAG”, the binding signal is 9490 fluorescence intensity (a.u.).

In the case of “ATTTCAGGCCCACTAGTCCGCTCTTCCTCTTCTTTTTTTTCGGAGTCACCTAGTGCAG”, the binding signal is 9840 fluorescence intensity (a.u.).

For “GCCGCCATCCCCACCATCGCCGTCGCCGTCGCCTCGCCTCCGGAGTCACCTAGTGCAG”, the binding signal is 13300 fluorescence intensity (a.u.).

As to “CTCTAACAGTCTGCTATTATATCTGCTCTCATGCGTCATCCGGAGTCACCTAGTGCAG”, the binding signal is 11100 fluorescence intensity (a.u.).

Consider “ACTTTAGTTTTTTTCCGTTGCAGCACACGGTTTTTTTTAACGGAGTCACCTAGTGCAG”, for which the binding signal was 9170 fluorescence intensity (a.u.).

“ACTTTTACATAGAATTTTTTTTTGAACACACCGTTTAGCACGGAGTCACCTAGTGCAG”: the binding signal was 8510 fluorescence intensity (a.u.).

On to “TTTCAAAATATTTGACTCCGTTGATTTTTTTAGCACATGTCGGAGTCACCTAGTGCAG”, for which the binding signal was 9070 fluorescence intensity (a.u.).

As for “TTCGTTTCAAAATATTTGACACCGTTGACTTTTTAGCACACGGAGTCACCTAGTGCAG”, the binding signal is 25700 fluorescence intensity (a.u.).

For the sequence “TCCGTTTCGTTTTATTTGACACCGTTGACTTTTTAGCACACGGAGTCACCTAGTGCAG”, the binding signal is 19500 fluorescence intensity (a.u.).

As for “TTTAGCACGTATTTGACCGTTCGTCTTATTCAAAAACTTTCGGAGTCACCTAGTGCAG”, the binding signal was 8790 fluorescence intensity (a.u.).

Regarding “TCCATGGATATTTTGTCTCTTCTGCTTGATCACTAGGCCCCGGAGTCACCTAGTGCAG”, the binding signal is 10100 fluorescence intensity (a.u.).

As to “TCCCGACACCGGCTGTCCACTTCGCTCTGCTCCACGCCGCCGGAGTCACCTAGTGCAG”, the binding signal is 8660 fluorescence intensity (a.u.).

Regarding “ATCCCCACCGTTGACCGAAGTTGACCTCCAAGAATCCTGACGGAGTCACCTAGTGCAG”, the binding signal is 13800 fluorescence intensity (a.u.).

Take “CTCCCTGAGTCTAGTCCCGATCCCCACCGTTGACCGAAGTCGGAGTCACCTAGTGCAG”: the binding signal is 19900 fluorescence intensity (a.u.).

For the sequence “TCAACTCCTCCCTGAGTCTAGTCCCGATCCGCCGTTGACCCGGAGTCACCTAGTGCAG”, the binding signal was 13000 fluorescence intensity (a.u.).

As for “CTGAGAATTTAGGACCTGATCACTTTTATGACATTTTCAACGGAGTCACCTAGTGCAG”, the binding signal is 8610 fluorescence intensity (a.u.).

In the case of “TGCACCTGGCCGCGTTGACCGTTCGAAATGTATATATTCCCGGAGTCACCTAGTGCAG”, the binding signal is 19600 fluorescence intensity (a.u.).

In the case of “ATCTGTCAGTGCCACATCACCACCACACAACCGCAAAGAACGGAGTCACCTAGTGCAG”, the binding signal was 9250 fluorescence intensity (a.u.).

“CCCATTATTTTTTATACCTTTATTTATCTTCTGTGTTTTTCGGAGTCACCTAGTGCAG”: the binding signal is 13500 fluorescence intensity (a.u.).

As for “GGGGCGCCGGGAAGGAGGGCGCTGTGTGGGAGGGAGGGAGCGGAGTCACCTAGTGCAG”, the binding signal is 17100 fluorescence intensity (a.u.).

For “AGTTTGTTTTTTTTCTGTCCTTGACATGGCCATTTTGTTACGGAGTCACCTAGTGCAG”, the binding signal was 9920 fluorescence intensity (a.u.).

In the case of “TGTAGTTGTGAGTGTATTCGTTTGTACTGTTTTTTTTATACGGAGTCACCTAGTGCAG”, the binding signal is 11900 fluorescence intensity (a.u.).
